Screens as filed in PubChem.
Many of the other results were omitted from the sample, so hits are more common in it than they were.
Choline anaer gr: blocks anaerobic gram-negative growth on choline; calls only; Gram-negative bacterium anaerobic choline minimal medium, absorbance growth; hits give low values; AID 1963822; hit rate 0.2% among 55,000; call rule not given here
Of the large screens only hits and unclear results are named; the others gave an inactive call; ! = repeats disagree.

O=C(NCc1ccnc(N2CCCCC2)c1)Nc1ccc(F)c(Cl)c1	Choline anaer gr active
Cc1cc(NC(=O)N2CCC3(CC2)CC(=O)c2ccccc2O3)ccc1Br	none
c1cnc(N2CCN(c3nn4nnnc4c4ccccc34)CC2)nc1	none
COc1ccc(OC)c(NC(=O)NCCCn2c(-c3ccc(F)cc3)nc3cccnc32)c1	none
Cn1c(-c2nnc(SCC(=O)Nc3ccc4c(c3)OCO4)o2)cc2ccccc21	none
NC[C@@H]1O[C@H](C23CC4CC(CC(C4)C2)C3)Cc2c1ccc(O)c2O	Choline anaer gr active!
CC(=O)n1nc(-c2ccccc2)nc1N	none
COc1ccc(S(=O)(=O)N2CSC[C@@H]2C(=O)NCCc2csc(C)n2)cc1OC	none
CCCCNC(=O)CCn1cnc2oc(C)c(C)c2c1=O	none
O=S(=O)(c1cccc(Cl)c1)N1CC(OCc2ccccc2Cl)C1	none
Cc1[nH]c(C)c(S(=O)(=O)N2CCC(C(=O)N3CCc4ccccc43)CC2)c1C(=O)N1CCCC1	Choline anaer gr active
COc1ccccc1CNC(=O)c1ccc(N2CCCC2)c(NC(=O)Nc2ccccc2Cl)c1	none
Cc1sc(-c2nc(C(C)C)cs2)cc1S(=O)(=O)N1CCC(C)CC1	none
CCN(C(=O)c1c(C)oc2ncnc(N3CCCCC3)c12)c1cc(C)ccc1C	Choline anaer gr active
c1nc2c(c(N3CCC(N4CCCCC4)CC3)n1)CCC2	Choline anaer gr active
O=C(Nc1cnn(-c2ncc(N3CCCC3)cn2)c1)C1CCC1	Choline anaer gr active
Cc1cccc(-c2nc(-c3ccc(-c4nc(C)no4)cc3)no2)c1	none
Cc1[nH]c(C)c(S(=O)(=O)N2CCc3ccccc3C2)c1C(=O)N1CCCC1	none
OCC1O[C@H]([S-])[C@@H](O)C(O)[C@@H]1O.[Au+] (some centres not stated)	Choline anaer gr active
CCOc1ccc(NC(=O)C(CC)Sc2nc3ncccc3[nH]2)cc1 (configuration not stated)	Choline anaer gr active
COC(=O)c1cnc(N2CCN(c3cccc(Cl)c3)CC2)c2ccccc12	none
Cc1noc2nc[nH]c(=O)c12	Choline anaer gr active
CC(C)N1CCc2c(sc(NC(=O)C3CC3)c2-c2nc3ccccc3s2)C1	Choline anaer gr active
CCOc1ccc(NC(=O)C(C)Sc2nc3c(c(=O)[nH]2)CCCC3)cc1 (configuration not stated)	none
Cc1noc2ncn(Cc3ccccc3)c(=O)c12	none
CC(C)c1nnc(-c2ccc(S(=O)(=O)NC3CCCC3)o2)o1	Choline anaer gr active
O=S(=O)(NC1CCCCC1)c1ccc(-c2nnc(C3CCC3)o2)o1	none
Cc1csc(-c2cc(S(=O)(=O)Nc3ccc(Cl)cc3F)cn2CC(=O)N2CCCC2)n1	none
CC1(C)C(=O)N(CC(=O)NCc2ccc(Cl)cc2)c2ccc(S(=O)(=O)N3CCCC3)cc21	none
O=C(CN1c2ccc(F)cc2-c2ccccc2S1(=O)=O)Nc1c(F)cccc1F	none
Cc1cc(C2CCCN2C(=O)c2c(F)cccc2F)no1 (configuration not stated)	none
NC[C@@H]1O[C@H](c2ccccc2)Cc2c1ccc(O)c2O	none
Cc1sc2ncn3c(SCC(=O)Nc4ccc5c(c4)OCCO5)nnc3c2c1C	none
Cc1[nH]c(C)c(S(=O)(=O)N2CCC(C(=O)N3CCc4ccccc43)CC2)c1C(=O)N1CCCCC1	none
Cc1ccc(NS(=O)(=O)c2cc(-c3nc(C(C)(C)C)cs3)cs2)c(Cl)c1	none
Cc1noc2ncnc(NC(C)C)c12	none
Cn1cc(S(=O)(=O)N2CCc3ccccc32)cc1C(=O)N1CCn2c1nc1ccccc12	none
CCCCNC(=O)CSc1nc(-c2ccc(C(C)C)cc2)no1	Choline anaer gr active
CCn1c(CN(c2ccc(F)cc2)S(C)(=O)=O)nnc1SCC(=O)c1ccc(Cl)cc1	none
CCc1cc(Sc2ccccc2NC(=O)C2CCCCC2)n2nc(C)nc2n1	none
Cc1ccc(-c2noc3ncnc(N4CCC(C(=O)N(C)c5cc(C)ccc5C)CC4)c23)cc1	none
OC[C@H]1O[C@H](O[C@H]2[C@H](O)[C@@H](O)[C@H](O)O[C@@H]2CO)[C@H](O)[C@@H](O)[C@@H]1O	none
Cc1ccc(Cl)cc1NS(=O)(=O)C1CCS(=O)(=O)C1 (configuration not stated)	none
Cc1cc(C)cc(NC(=O)Nc2cc3c(cc2N2CCCC2)n(C)c(=O)n3C)c1	none
CCC(Sc1nc2ncccc2[nH]1)C(=O)Nc1ccc(Br)cc1 (configuration not stated)	none
CN1CCc2c(sc(NC(=O)C3CC3)c2-c2nc3ccccc3s2)C1	none
c1ccc(N2CCN(c3ncnc4c3CCC4)CC2)nc1	none
O=C(CCc1nc(CSc2nc3ccccc3o2)no1)Nc1cc(F)cc(F)c1	none
Cc1oc2ncnc(N3CCCCC3)c2c1C(=O)Nc1cccc(Cl)c1	none
O=C(NCc1ccnc(N2CCSCC2)c1)Nc1ccc(F)cc1F	none
C=Cc1ccc(CSC2=NS(=O)(=O)c3ccccc3N2)cc1	none
Cc1ccc(C(=O)C(C)n2c(=O)n3nc(-c4cccc(F)c4)nc3c3ccccc32)cc1C (configuration not stated)	none
CCNC(=O)NC1CCN(c2cc(C)nc3ncnn23)CC1	none
Cc1c2c(nn1-c1ccc(SCc3cccc(F)c3)nn1)CCC2	none
CCc1ccc(NC(=O)CSc2nc(-c3ccc(C(C)C)cc3)no2)cc1	none
Cn1c(=O)n(C)c2cc(N3CCCC3)c(NC(=O)Nc3ccc4c(c3)OCCO4)cc21	Choline anaer gr active
CCOc1ccc(Oc2cc3c(cc2NC(=O)CC(C)C)n(C)c(=O)c(=O)n3C)cc1	none
O=C(c1cc2ccc3cccnc3c2[nH]1)N1CCC(N2CCCCC2)CC1	none
CN1CCCN(c2ncnc3c2CCC3)CC1	none
CC(C)c1ccc(-c2cc(-c3nc(-c4ccc5c(c4)OCO5)no3)[nH]n2)cc1	none
CN(C)c1cccc(-c2nn3c(CSc4ccccc4)nnc3s2)c1	none
Cc1csc(NC(=O)Cc2csc(-n3nc(C)c(Cl)c3C)n2)n1	none
CCn1c(CN(c2ccc(F)cc2)S(C)(=O)=O)nnc1SCC(=O)Nc1ccc(F)cc1F	Choline anaer gr active
O=C(Nc1cnn(-c2ncc(N3CCSCC3)cn2)c1)C1CCOC1 (configuration not stated)	none
COc1ccccc1NC(=O)Nc1ccc(Nc2cc(N3CCCC3)nc(C)n2)cc1	none
O=C(Nc1ccc2c(c1)OCO2)Nc1cc(NC(=O)c2ccccc2)ccc1N1CCCC1	none
O=C(NCc1ccc(F)cc1)c1cnn2c(-c3ccccc3)ccnc12	none
O=C(NCc1ccnc(N2CCSCC2)c1)Nc1cc(F)ccc1F	none
CC(C)c1nnc(-c2ccc(S(=O)(=O)N3CCCCC3)o2)o1	none
c1ccc(SCc2nnc3sc(-c4cccnc4)nn23)cc1	Choline anaer gr active
COc1ccccc1NC(=O)NCc1ccnc(N2CCCCC2)c1	Choline anaer gr active
O=C(CSc1nnc(-c2cccnc2)o1)Nc1ccc2c(c1)OCO2	Choline anaer gr active
OCC1O[C@H](O)C(Cl)C(O)C1O (some centres not stated)	none
CC(C)CCNC(=O)CSc1nc(-c2ccccc2)no1	none
CCN(Cc1ccc(C(C)C)cc1)Cc1cc(=O)n2cc(C)sc2n1	none
CN1CCc2c(sc(NC(=O)CN3C(=O)c4ccccc4C3=O)c2-c2nc3ccccc3s2)C1	none
CC(C)Sc1ncc(Cl)c(C(=O)Nc2sc3c(c2C(=O)NCC2CCCO2)CCC3)n1 (configuration not stated)	none
O=C(CSc1nnc(-c2cc3ccccc3[nH]2)o1)Nc1ccc2c(c1)OCO2	none
CCn1c(CN(c2ccc(F)cc2)S(C)(=O)=O)nnc1SCC(=O)c1ccccc1	none
Cc1nc(-c2ccc(C(=O)N3CCN(c4ccc(Cl)cc4)CC3)cc2)no1	none
COc1ccc(-c2nn3c(CSc4ccccc4)nnc3s2)cc1	none
O=C(Nc1cnn(-c2ncc(N3CCCC3)cn2)c1)NC1CCCC1	none
Cc1ccc(-c2noc(Cc3nc(-c4ccc(Cl)cc4)cs3)n2)cc1	none
